The results in this text go back to PubChem BioAssay AID485317 (Broad Institute, 2010).

For orientation: inhibition means the change of the read-out against control, counted positive when it falls.

SMILES strings stand for the structures. The whole screen tested about 290,000 compounds, of which about 11,000 (3.8%) were called active. This is one part of a sample in which actives are shown more often than they occur.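 Rule for the calls: active = mean replicate inhibition above about 79%, with every replicate also reaching it (limit read from the data); inconclusive = only one of the two criteria met; inactive = mean below limit and not every replicate reaching it.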

FAD-linked sulfhydryl oxidase ALR (Homo sapiens), sequence (P55789 whole entry, looked up): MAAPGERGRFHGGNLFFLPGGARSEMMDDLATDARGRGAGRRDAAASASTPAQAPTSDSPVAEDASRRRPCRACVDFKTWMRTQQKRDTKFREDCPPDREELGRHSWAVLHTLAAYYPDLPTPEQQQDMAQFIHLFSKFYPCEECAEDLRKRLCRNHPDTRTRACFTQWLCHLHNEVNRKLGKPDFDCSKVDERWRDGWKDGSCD

This test concerns the target FAD-linked sulfhydryl oxidase ALR (Homo sapiens) (UniProt P55789). The test can be described thus: inhibitors of human ALR sulfhydryl oxidase, primary screen, biochemical, H2O2 detection, HRP-luminol luminescence, single point (AID 485317). The following applies: purified ALR, DTT oxidation, hits give high values, concentration not given here.
Consider `COc1ccc2oc(-c3cccc(NC(=O)CSc4ccc(Cl)cc4)c3)nc2c1`, for which the inhibition was -8.13% (inactive). On to `N#Cc1ccc(C2=CC(=O)C[C@H](c3ccc(Cl)cc3)C2)cc1`, for which the inhibition was -5.77% (inactive). The value for `COC(=O)c1ccc(SCc2ccccc2)nc1` was -2.47% (inactive); that for `COc1cc(/C=N/NC(=S)Nc2cccnc2)cc(OC)c1O` was 95% (active); that for `C=CC(COCc1ccccc1)N(CC(=O)OC)S(=O)(=O)c1cc(Br)ccc1OC` (stereo unspecified) was -15.6% (inactive). The result for `CN(NS(=O)(=O)c1cccs1)c1ncc(C(F)(F)F)cc1Cl` reads -1.63% (inactive); that for `CCOc1cc(-c2nc3cc(C)ccn3c2NCC2CCCO2)ccc1O` (stereo unspecified), 99.6% (active). The result for `CCOc1ccc(-c2ccc(SCC(=O)N3CCOCC3)nn2)cc1` reads -5.59% (inactive).

As for `O=C(O)c1ccccc1NC(=O)c1ccccc1-c1ccccc1C(=O)O`, the inhibition is -5.64% (inactive). `COc1ccc(/C=C2\SC(=O)N(CCC(=O)NCCCn3ccnc3)C2=O)cc1`: the inhibition was -4.29% (inactive). The result for `COc1ccc(NC(=O)CN(C)C(=O)Cc2coc3cc(C)c(C)cc23)cc1` reads 0.212% (inactive). As to `CCOC(=O)CSc1nc2ccc(C)cc2[nH]1`, the inhibition was -3.78% (inactive). `Cc1cccc(-c2oc3ccc(-c4ccc5c(c4)OCO5)cc3c2C#Cc2cncn2C)c1`: the inhibition was -9.37% (inactive). The value for `O=C1CCCCN1CCCC(=O)N1CCCC(Nc2ccc(F)cc2)C1` (stereo unspecified) was 17.9% (inactive). For the molecule `CCOc1ccccc1NC(=O)CCc1nnc2ccc(NCc3ccco3)nn12`, the inhibition is 1.12% (inactive). The result for `Cc1ccc(Nc2nnc(SC(C)C(=O)NC3CC3)s2)cc1` (stereo unspecified) reads 7.72% (inactive). As to `Nc1c(-c2ccccc2)nnn1Cc1ccccc1`, the inhibition was -6.35% (inactive). Turning to `COc1ccc(C(=O)c2c3ccc([N+](=O)[O-])cc3[n+]([O-])n2CCCN)cc1`, the inhibition is -50.8% (inactive). The result for `CCCCn1c(N)c(N(CCOC)C(=O)c2cccc(OCc3ccccc3)c2)c(=O)[nH]c1=O` reads -0.129% (inactive); that for `COc1ccc2[nH]c(=S)cc(C)c2c1`, -27.6% (inactive).

On to `COc1ccc(NC(=O)CSc2nc(NS(=O)(=O)c3ccc(C)cc3)cc(=O)[nH]2)cc1`, for which the inhibition is 98.9% (active).

Regarding `CCC1CCC/C1=N\NC(=O)c1ccc(Cl)cc1` (stereo unspecified), the inhibition is -14.7% (inactive). The value for `Cc1ccc(N=C2SCCCN2C(=O)c2cccc(N3C(=O)CCC3=O)c2)cc1Cl` was -9.4% (inactive); that for `CC(=O)Nc1ccc(S(=O)(=O)NC(C)C(=O)OCCOc2ccc(F)cc2)cc1` (stereo unspecified) was 0.524% (inactive); that for `C=CCn1c(SCc2csc(C)n2)nc2scc(-c3ccc(C)o3)c2c1=O` was 16.6% (inactive). The result for `Cc1ccsc1C(=O)OCC(=O)NCCc1ccccc1` reads -5.18% (inactive); that for `Cc1cccc(-c2nc(CS(=O)CC(=O)NC(C)CCc3ccccc3)c(C)o2)c1` (stereo unspecified), 92% (active); that for `Cc1ccc(N2C(=O)C3C(c4ccccc4)(C2=O)C3(c2ccccc2)c2ccccc2)cc1` (stereo unspecified), -4.39% (inactive). In the case of `CC(=NCc1ccco1)c1c(C(F)(F)F)[nH]n(-c2nc3ccccc3s2)c1=O`, the inhibition was 92.1% (active). The value for `Cc1cccc(NC(=O)c2nc(S(=O)(=O)Cc3ccccc3)ncc2Cl)c1` was 4.68% (inactive); that for `Cc1cc(C)c(-c2csc(NC(=O)CCCc3nc4ccccc4c(=O)[nH]3)n2)c(C)c1` was -7.67% (inactive).

In the case of `CC1=NN(c2ccc(Cl)c(C(=O)O)c2)C(=O)/C1=C/c1ccc(-c2ccccc2[N+](=O)[O-])o1`, the inhibition is 71.4% (inactive).

Turning to `O=C(Nc1cccc(S(=O)(=O)N2CCCCC2)c1)c1cncc(Br)c1`, the inhibition is -4.78% (inactive). For the molecule `Nc1cccnc1Sc1ccccc1`, the inhibition is -14.3% (inactive). For `CCOc1ccc(C(=O)CCC(=O)NC2=NCCS2)cc1`, the inhibition was 2.64% (inactive). The result for `CCCc1cc(=O)[nH]c(SCC(=O)c2c(N)n(CC(C)C)c(=O)n(C)c2=O)n1` reads -1.46% (inactive); that for `COc1ccc(-c2nc(CS(=O)CC(=O)NCc3cccnc3)c(C)o2)cc1OC` (stereo unspecified), 99.2% (active). Turning to `CC(NC(=O)Nc1ccccc1)C(c1cccs1)N1CCN(c2ccccc2)CC1` (stereo unspecified), the inhibition is 1.95% (inactive). As to `O=C(c1cc(-c2ccc(O)cc2)on1)N1CCCc2ccccc21`, the inhibition is 98.8% (active). The value for `COC(=O)c1nc(NC(=O)c2ccc(Cl)cc2)n[nH]1` was -3.46% (inactive); that for `O=C1CCc2cc(S(=O)(=O)Nc3ccc(C(F)(F)F)cc3)cc3c2N1CC3` was -0.668% (inactive); that for `Cc1nc2cc(NC(=O)NC3CC3)ccc2n1C` was 50.8% (inactive). For `CN(Cc1c(F)cccc1Cl)C(=O)CNC(=O)c1ccc2c(c1)OCO2`, the inhibition was 1.35% (inactive). The result for `COc1ccc(NC(=O)C(=O)NCC(c2ccco2)N2CCc3ccccc3C2)cc1` (stereo unspecified) reads -1.35% (inactive); that for `COc1ccc(C(c2nnnn2Cc2cccs2)N2CCN(c3ccccc3)CC2)cc1OC` (stereo unspecified), 8.5% (inactive). Take `NS(=O)(=O)c1ccc(CNC(=O)c2cccc(S(=O)(=O)N3CCc4ccccc43)c2)cc1`: the inhibition was -5.92% (inactive). Consider `CCOC(=O)c1c(-c2cccc(N)c2)cn2ccccc12`, for which the inhibition is 99% (active). With `COc1ccc(N2CCN(S(=O)(=O)c3ccc4c(c3)N(C(C)=O)CCO4)CC2)cc1`, the inhibition is 89.8% (active). Consider `O=C(NNc1ncnc2c1cnn2-c1ccccc1)c1ccco1`, for which the inhibition is -5.39% (inactive). Turning to `Cc1[nH]n(-c2ccc([N+](=O)[O-])cc2)c(=O)c1C=NCCN1CCN(C(=O)c2ccccc2F)CC1`, the inhibition was -0.584% (inactive). The result for `COc1ccc(OC)c(S(=O)(=O)N2CCCC(C(=O)N3CCC(C(N)=O)CC3)C2)c1` (stereo unspecified) reads -3% (inactive). The value for `COc1ccc(S(=O)(=O)N2CCCCC2)cc1NC(=O)COc1ccccc1` was -4.75% (inactive); that for `O=C(C1CCC(=O)N(C2CC2)C1)N1CCN(c2ccc(Cl)cc2)CC1` (stereo unspecified) was 96.7% (active).

In the case of `CC(=O)N1CCc2c(sc(NC(=O)CCS(=O)(=O)c3ccc(C)cc3)c2C(N)=O)C1`, the inhibition was -33.3% (inactive). For `Cc1ccccc1NC(=O)CSc1ccc2nnc(-c3ccccn3)n2n1`, the inhibition was -1.94% (inactive).

Consider `CSc1ncc(Cl)c(C(=O)Nc2cc(C)ccc2C)n1`, for which the inhibition was -2.22% (inactive). The value for `COc1ccc(N2CCN(CCNC(=O)CCN3C(=O)COc4ccccc43)CC2)cc1` was 80.3% (active); that for `CC1=NN(C(=O)c2ccccc2Br)C(O)(c2cccnc2)C1` (stereo unspecified) was -2.8% (inactive). The value for `CCC(c1nnc(SCC(=O)NNC(=O)c2ccccc2)n1Cc1ccccc1)N(C)C` (stereo unspecified) was -1.21% (inactive). With `Cc1ccc(S(=O)(=O)N(C)C)cc1NC(=O)CN1c2cccc3cccc(c23)S1(=O)=O`, the inhibition is -16.6% (inactive).

With `Cn1c(SCC(=O)N2CCCCC2)nc2c(c1=O)SCC2`, the inhibition is -0.76% (inactive). The result for `CCCC(=O)OCC(=O)Nc1cc(Cl)ccc1[N+](=O)[O-]` reads -5.98% (inactive). `CC1CC(=NNC(=O)C2COc3ccccc3O2)CC(C)(C)C1` (stereo unspecified): the inhibition was 14.3% (inactive). Turning to `COc1cc(-c2nn3c(-c4cccc(C)c4)nnc3s2)cc(OC)c1OC`, the inhibition is 1.6% (inactive). The value for `CC(=O)c1ccc(-c2nnc(CCC(=O)N(C)Cc3cnc4ccccn34)o2)s1` was 96.1% (active); that for `O=C(/C=C/c1ccccc1[N+](=O)[O-])NCC1CCCO1` (stereo unspecified) was -4.47% (inactive). For the molecule `C[C@H]1COC(=O)[C@H](CC(=O)OC(C)(C)C)C/C=C\C[C@@H](CC(=O)N[C@H](CO)Cc2ccccc2)C(=O)N1`, the inhibition was 1.44% (inactive).

As to `O=C(c1ccc2ccccc2n1)N1CCN(c2ccccc2Cl)CC1`, the inhibition was 2.19% (inactive). For the molecule `CN(C)/C=C1/C(=O)Nc2ccccc21`, the inhibition was 98.8% (active).

For `O=C(CSCc1ccccc1)Nc1ccccc1`, the inhibition was -3.32% (inactive). With `O=C(Nc1ccc(F)cc1)N1CCCC(c2nc3c(nnn3Cc3ccccc3Cl)c(=O)[nH]2)C1` (stereo unspecified), the inhibition is -24.5% (inactive). The value for `COCCNC(=O)CCCN1C(=O)c2ccccc2Sc2ncccc21` was -3.3% (inactive); that for `COc1ccc2c(c1)C(=O)Nc1cc(Cl)ccc1N2` was 87.7% (active); that for `COc1cc(-c2c(-c3ccc4c(c3)OCO4)noc2C)ccc1F` was 3.17% (inactive).

Take `CCOC(=O)c1sc(N)c(C#N)c1COC(=O)C1=COCCO1`: the inhibition is -1.4% (inactive). Turning to `O=C(CSC1=Nc2ccccc2C2=NC(CC(=O)NCc3ccco3)C(=O)N12)NCc1ccco1` (stereo unspecified), the inhibition is 6.97% (inactive). The value for `Cn1c(N)c(C(=O)COC(=O)/C=C/c2cccc(C(F)(F)F)c2)c(=O)n(C)c1=O` was -1.31% (inactive); that for `Cc1cc(NC(=O)CSCc2ccccc2C)no1` was 29% (inactive); that for `Cc1nnc(SCC(=O)N2CCN(c3ccccc3)CC2)n1-c1ccccc1` was 46.1% (inactive). The value for `O=C(OCCN1C(=O)c2ccccc2C1=O)[C@@H]1CC(O)CN1S(=O)(=O)c1ccccc1[N+](=O)[O-]` (stereo partly specified) was -2.79% (inactive); that for `O=C(Cn1cnc2c(nnn2-c2ccccc2)c1=O)N1CCC(Cc2ccccc2)CC1` was -5.43% (inactive). As to `O=C(c1ccc(NS(=O)(=O)c2ccc3[nH]c(=O)[nH]c3c2)cc1)N1CCCCC1`, the inhibition is 0.0938% (inactive).

`CC(C)(C)NCc1cc(Br)ccc1OC1CCCC1`: the inhibition was -4.37% (inactive). The value for `Cc1cc(N2CCOCC2)nc(-c2ccc(Br)cc2)n1` was -3.64% (inactive); that for `COCCNC(=S)N(Cc1cccnc1)Cc1ccc(OC)c(OC)c1` was -1.92% (inactive); that for `COc1cc(/C=N/Nc2ccc(C)cc2)cc(Br)c1O` was 98.4% (active).
